Assay results published in the supplement of paper PMC8728848.
Only a selection was taken, and the strongest signals are over-represented in it overall.

B1: Flo10 (Saccharomyces cerevisiae), P36170 (protein)
chain: MPVAARYIFLTGLFLLSVANVALGTTEACLPAGEKKNGMTINFYQYSLKDSSTYSNPSYMAYGYADAEKLGSVSGQTKLSIDYSIPCNGASDTCACSDDDATEYSASQVVPVKRGVKLCSDNTTLSSKTEKRENDDCDQGAAYWSSDLFGFYTTPTNVTVEMTGYFLPPKTGTYTFGFATVDDSAILSVGGNVAFECCKQEQPPITSTDFTINGIKPWNADAPTDIKGSTYMYAGYYYPIKIVYSNAVSWGTLPVSVVLPDGTEVNDDFEGYVFSFDDNATQAHCSVPNPAEHARTCVSSATSSWSSSEVCTECTETESTSYVTPYVTSSSWSSSEVCTECTETESTSTSTPYVTSSSSSSSEVCTECTETESTSYVTPYVSSSTAAANYTSSFSSSSEVCTECTETESTSTSTPYVTSSSWSSSEVCTECTETESTSYVTPYVSSSTAAANYTSSFSSSSEVCTECTETESTSTSTPYVTSSSSSSSEVCTECTETESTSYVTPYVSSSTAAANYTSSFSSSSEVCTECTETESTSTSTPYVTSSSWSSSEVCTECTETESTSYVTPYVSSSTAAANYTSSFSSSSEVCTECTETESTSTSTPYATSSTGTATSFTASTSNTMTSLVQTDTTVSFSLSSTVSEHTNAPTSSVESNASTFISSNKGSVKSYVTSSIHSITPMYPSNQTVTSSSVVSTPITSESSESSASVTILPSTITSEFKPSTMKTKVVSISSSPTNLITSYDTTSKDSTVGSSTSSVSLISSISLPSSYSASSEQIFHSSIVSSNGQALTSFSSTKVSSSESSESHRTSPTTSSESGIKSSGVEIESTSTSSFSFHETSTASTSVQISSQFVTPSSPISTVAPRSTGLNSQTESTNSSKETMSSENSASVMPSSSATSPKTGKVTSDETSSGFSRDRTTVYRMTSETPSTNEQTTLITVSSCESNSCSNTVSSAVVSTATTTINGITTEYTTWCPLSATELTTVSKLESEEKTTLITVTSCESGVCSETASPAIVSTATATVNDVVTVYSTWSPQATNKLAVSSDIENSASKASFVSEAAETKSISRNNNFVPTSGTTSIETHTTTTSNASENSDNVSASEAVSSKSVTNPVLISVSQQPRGTPASSMIGSSTASLEMSSYLGIANHLLTNSGISIFIASLLLAIV
B2: SSL (Salmo salar) (protein)
chain: TGAKGAEEGVVPAETRNQCPTGWFQFGSRCFMFVETARSWPLAERHCVSLGANLASVHSSADDQFLQAIAGCKTGAFSTTWIGGFDAVQDRLWFWSDGSEFDYQNWAKGEPNNSGGREPCIVINWGDEYRWNDIKCGNSFPSVCSKRICEIQKN

Columns and labels:
Assay in all cases: glycan array binding signal (z-score within array); higher = stronger binding
Conditions in all cases: glycan notation: IUPAC condensed, linker removed
[1] = molecular target: Neu5Ac(a2-3)Gal(b1-4)[Fuc(a1-3)]GlcNAc(b1-3)GalNAc
Outline: (§1)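 Glycan array data were curated from 3228 arrays in the Consortium for Functional Glycomics database and kept only where the protein sequence was available. Glycan names were converted to IUPAC-condensed notation, and columns mapping to the same glycan were averaged. The binding signal is a within-array Z-score, averaged across arrays of the same protein sequence at different concentrations or buffers and across linkers. Negative Z-scores can be read as non-binding.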

[2] = molecular target: Neu5Ac(a2-3)GalNAc
Outline: as §1

[3] = molecular target: Neu5Ac(a2-6)Gal
Outline: as §1

[4] = molecular target: Neu5Ac(a2-8)Neu5Ac(a2-8)Neu5Ac(a2-8)Neu5Ac(a2-3)[GalNAc(b1-4)]Gal(b1-4)Glc
Outline: as §1

[5] = molecular target: Fuc(a1-2)Gal(b1-3)GalNAc(a1-3)[Fuc(a1-2)]Gal(b1-4)Glc
Outline: as §1

[6] = molecular target: Fuc(a1-2)Gal(b1-3)GlcNAc(b1-3)Gal(b1-4)Glc
Outline: as §1

[7] = molecular target: Fuc(a1-2)Gal(b1-4)Glc6S
Outline: as §1

[8] = molecular target: Fuc(a1-2)[Gal(a1-3)]Gal(b1-4)[Fuc(a1-3)]GlcNAc
Outline: as §1

[9] = molecular target: Fuc(a1-2)[GalNAc(a1-3)]Gal
Outline: as §1

[10] = molecular target: Fuc(a1-2)[GalNAc(a1-3)]Gal(b1-4)GlcNAc(b1-3)Gal(b1-4)GlcNAc(b1-3)Gal(b1-4)GlcNAc
Outline: as §1

[11] = molecular target: Fuc(a1-3)[Gal(b1-4)]GlcNAc(b1-3)GalNAc
Outline: as §1

[12] = molecular target: Fuc(a1-3)[Gal3S(b1-4)]GlcNAc
Outline: as §1

[13] = molecular target: Gal(b1-3)GalNAc(a1-3)[Fuc(a1-2)]Gal(b1-4)Glc
Outline: as §1

[14] = molecular target: Gal(b1-3)GlcNAc(b1-6)Gal(b1-4)GlcNAc
Outline: as §1

[15] = molecular target: Gal(b1-4)GlcNAc
Outline: as §1

[16] = molecular target: Gal(b1-4)GlcNAc(b1-2)Man(a1-3)[Gal(b1-4)GlcNAc(b1-2)Man(a1-6)]Man(b1-4)GlcNAc(b1-4)GlcNAc
Outline: as §1

[17] = molecular target: Gal(b1-4)GlcNAc(b1-3)Gal(b1-3)GlcNAc
Outline: as §1

[18] = molecular target: Gal(b1-4)GlcNAc(b1-3)Gal(b1-4)[Fuc(a1-3)]GlcNAc(b1-3)Gal(b1-4)[Fuc(a1-3)]GlcNAc
Outline: as §1

[19] = molecular target: Gal6S(b1-4)GlcNAc6S
Outline: as §1

[20] = molecular target: GalNAc(b1-3)Gal
Outline: as §1

[21] = molecular target: Glc(a1-4)Glc
Outline: as §1

[22] = molecular target: GlcA(b1-3)GlcNAc
Outline: as §1

[23] = molecular target: GlcNAc(b1-2)Man(a1-3)[GlcNAc(b1-2)Man(a1-6)]Man(b1-4)GlcNAc(b1-4)GlcNAc
Outline: as §1

[24] = molecular target: GlcNAc(b1-2)[GlcNAc(b1-4)]Man(a1-3)[GlcNAc(b1-2)Man(a1-6)]Man(b1-4)GlcNAc(b1-4)GlcNAc
Outline: as §1

[25] = molecular target: GlcNAc(b1-3)[GlcNAc(b1-4)][GlcNAc(b1-6)]GlcNAc
Outline: as §1

[26] = molecular target: GlcNAc(b1-3)[GlcNAc(b1-6)]Gal(b1-4)GlcNAc
Outline: as §1

[27] = molecular target: GlcNAc(b1-4)[GlcNAc(b1-6)]GalNAc
Outline: as §1

[28] = molecular target: Neu5Ac(a2-3)Gal(b1-3)GalNAc6S
Outline: as §1

[29] = molecular target: Neu5Ac(a2-3)Gal(b1-3)GlcNAc6S
Outline: as §1

[30] = molecular target: Neu5Ac(a2-3)Gal(b1-3)[Fuc(a1-4)]GlcNAc(b1-3)Gal(b1-3)[Fuc(a1-4)]GlcNAc
Outline: as §1

[31] = molecular target: Neu5Ac(a2-3)Gal(b1-3)[Neu5Ac(a2-6)]GalNAc
Outline: as §1

[32] = molecular target: Neu5Ac(a2-3)Gal(b1-4)GlcNAc(b1-3)Gal(b1-4)[Fuc(a1-3)]GlcNAc
Outline: as §1

[33] = molecular target: Neu5Ac(a2-6)Gal(b1-4)Glc
Outline: as §1

[34] = molecular target: Neu5Ac(a2-6)GlcNAc(b1-4)GlcNAc
Outline: as §1

Binder	glycan array binding signal (z-score) [1]	glycan array binding signal (z-score) [2]	glycan array binding signal (z-score) [3]	glycan array binding signal (z-score) [4]	glycan array binding signal (z-score) [5]	glycan array binding signal (z-score) [6]	glycan array binding signal (z-score) [7]	glycan array binding signal (z-score) [8]	glycan array binding signal (z-score) [9]	glycan array binding signal (z-score) [10]	glycan array binding signal (z-score) [11]	glycan array binding signal (z-score) [12]	glycan array binding signal (z-score) [13]	glycan array binding signal (z-score) [14]	glycan array binding signal (z-score) [15]	glycan array binding signal (z-score) [16]	glycan array binding signal (z-score) [17]	glycan array binding signal (z-score) [18]	glycan array binding signal (z-score) [19]	glycan array binding signal (z-score) [20]	glycan array binding signal (z-score) [21]	glycan array binding signal (z-score) [22]	glycan array binding signal (z-score) [23]	glycan array binding signal (z-score) [24]	glycan array binding signal (z-score) [25]	glycan array binding signal (z-score) [26]	glycan array binding signal (z-score) [27]	glycan array binding signal (z-score) [28]	glycan array binding signal (z-score) [29]	glycan array binding signal (z-score) [30]	glycan array binding signal (z-score) [31]	glycan array binding signal (z-score) [32]	glycan array binding signal (z-score) [33]	glycan array binding signal (z-score) [34]
B1	-0.323	-0.639	5.85	0.14	–	–	–	–	–	–	–	–	–	–	–	–	–	–	–	–	–	–	–	–	–	–	–	–	–	–	–	–	–	–
B2	–	–	–	–	-0.152	-0.096	-0.137	-0.154	-0.165	-0.178	-0.124	-0.17	-0.165	-0.163	-0.154	-0.167	-0.174	-0.175	-0.162	-0.143	2.63	4.35	3.12	6.65	11.7	6.68	8.49	-0.18	-0.167	-0.086	-0.153	-0.179	-0.158	0.202
